The source of these data is PubChem BioAssay (NCI).

Test systems include NCI-H23 lung; NCI-H226 lung; NCI-H322M lung; HOP-62 NSCLC; NCI-H460 lung; HOP-92 NSCLC; NCI-H522 lung; A549/ATCC NSCLC; 786-0 renal; COLO 205 colon; DU-145 prostate; K-562 leukemia; MALME-3M melanoma; MDA-MB-231 breast; RXF 393 renal; SF-268 CNS; SF-295 CNS; SF-539 CNS; UACC-257 melanoma; M14 melanoma.
Test in all cases: NCI-60 one-dose screen, 48 h (100 = growth as untreated, 0 = no growth, -100 = all killed)
Holding throughout (conditions): 10 µM unless noted

This is part of a sample that, as a whole, favours compounds with a hit. Of some 83,000 tested, about 20% had one in any assay.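 Cell lines were cultured in 96-well plates, exposed to a single compound concentration, and assessed for percent growth 48 hours later.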 Unmarked numbers belong to inactive results. Active and inactive are the calls of the source. Rule for the calls: active = growth percent below 10; inactive = the rest.

On to `Oc1ccc(Cc2ccc(O)c3ncccc23)c2cccnc12`, for which the growth in the experiment on NCI-H23 lung was 9.78% (active); with NCI-H226 lung it was 12.1%; in the experiment with NCI-H322M lung it was 9.39% (active); in the experiment with HOP-62 NSCLC it was -2.91% (active); in the experiment with NCI-H460 lung it was 7.23% (active); with HOP-92 NSCLC it was -25.9% (active). Further, the growth with NCI-H522 lung is -10.8% (active); in the experiment on A549/ATCC NSCLC, 7.38% (active); with 786-0 renal, 19%; in the experiment on COLO 205 colon, 71%; with DU-145 prostate it was 23.5%; with K-562 leukemia, 9.66% (active). Moreover, the growth with MALME-3M melanoma was -14.1% (active); with MDA-MB-231 breast it was 5.46% (active); with RXF 393 renal, 9.57% (active); with SF-268 CNS, 27.5%; in the experiment with SF-295 CNS, -20.5% (active); in the experiment with SF-539 CNS it was 14.1%. Also, the results for the growth in the experiment on UACC-257 melanoma and in the experiment on M14 melanoma were -8.29% (active) and 17%, respectively.
Turning to `O=C(/C=C/c1ccc([N+](=O)[O-])cc1)c1cccc(Nc2nc(Nc3ccccc3)nc(Nc3ccccc3)n2)c1`, the growth with NCI-H23 lung is 60.9%; in the experiment on NCI-H226 lung it was 82.6%; in the experiment on NCI-H322M lung it was 75.9%; in the experiment on HOP-62 NSCLC it was 69.2%; in the experiment with NCI-H460 lung it was 81.1%; with HOP-92 NSCLC it was -2.76% (active). For the same compound, the growth was 78.7% in the experiment on NCI-H522 lung; 72.7% in the experiment with A549/ATCC NSCLC; 70.5% with 786-0 renal; 65.1% in the experiment with COLO 205 colon; 77.3% in the experiment with DU-145 prostate; 60.8% in the experiment with K-562 leukemia. In addition, the growth in the experiment with MALME-3M melanoma was 87.5%; in the experiment on MDA-MB-231 breast, 70.9%; in the experiment on RXF 393 renal, -39.7% (active); in the experiment on SF-268 CNS it was 85.5%; with SF-295 CNS, 79.7%; with SF-539 CNS, 74.7%. In addition, the growth in the experiment on UACC-257 melanoma is 98.7%; in the experiment with M14 melanoma, 74.5%.
With `O=C1c2ccccc2C(=O)c2cc(Cn3c[n+](Cc4ccc5ccccc5c4)c4ccccc43)ccc21`, the growth in the experiment with NCI-H23 lung was 56.5%; with NCI-H226 lung it was 63.9%; with NCI-H322M lung, 75.4%; in the experiment on HOP-62 NSCLC, 76.2%; in the experiment on NCI-H460 lung, 63.4%; in the experiment on HOP-92 NSCLC, 15.6%. The growth with NCI-H522 lung was 34.1%; with A549/ATCC NSCLC, 91%; in the experiment on 786-0 renal, 61.2%; in the experiment on COLO 205 colon, 24.4%; with DU-145 prostate, 83.1%; with K-562 leukemia it was 17.6%. Further, the growth with MALME-3M melanoma was 48%; in the experiment with MDA-MB-231 breast, 26.2%; in the experiment with RXF 393 renal, 62.6%; in the experiment with SF-268 CNS it was 49.3%; with SF-295 CNS it was 82.2%; with SF-539 CNS it was 70.6%. The growth with UACC-257 melanoma is 42.9%; in the experiment on M14 melanoma, 38.7%.
As to `CC1OC(C(=O)N2CCN(CCO)CC2)CC1COC1CCCCC1` (stereo not given), the growth is 94% [50 µM] in the experiment with NCI-H23 lung; 84.3% [50 µM] in the experiment on NCI-H226 lung; 90.9% [50 µM] in the experiment with NCI-H322M lung; 85.7% [50 µM] in the experiment on HOP-62 NSCLC; 100% [50 µM] with NCI-H460 lung; 87% [50 µM] with HOP-92 NSCLC. In addition, the growth in the experiment with NCI-H522 lung was 93.2% [50 µM]; in the experiment on A549/ATCC NSCLC it was 94.2% [50 µM]; in the experiment on 786-0 renal it was 109% [50 µM]; with COLO 205 colon it was 105% [50 µM]; in the experiment on DU-145 prostate, 105% [50 µM]; with K-562 leukemia, 91.6% [50 µM]. Moreover, the growth was 88.2% [50 µM] in the experiment with MALME-3M melanoma; 94.5% [50 µM] with MDA-MB-231 breast; 102% [50 µM] with RXF 393 renal; 97.2% [50 µM] in the experiment with SF-268 CNS; 102% [50 µM] with SF-295 CNS; 97.8% [50 µM] in the experiment with SF-539 CNS. Also, the growth with UACC-257 melanoma is 98% [50 µM]; with M14 melanoma, 100% [50 µM].
Regarding `COc1cc(OC)cc(C(=O)Nc2cnc(Nc3ccc(N4CCOCC4)nc3)nc2Oc2ccc(C(F)(F)F)cc2)c1`, the growth is 82% in the experiment with NCI-H23 lung; 39.9% in the experiment on NCI-H226 lung; 77.4% in the experiment on NCI-H322M lung; 43.1% in the experiment on HOP-62 NSCLC; 31.1% in the experiment with NCI-H460 lung; 86.7% in the experiment on HOP-92 NSCLC. The growth in the experiment with NCI-H522 lung is 77.1%; in the experiment with A549/ATCC NSCLC it was 35.4%; in the experiment with 786-0 renal it was 54.8%; in the experiment with COLO 205 colon it was 83%; in the experiment with DU-145 prostate, 78.8%; in the experiment on K-562 leukemia it was 97%. Moreover, the growth in the experiment with MALME-3M melanoma is 57.2%; with MDA-MB-231 breast, 44%; with RXF 393 renal it was 76.5%; in the experiment on SF-268 CNS it was 78.7%; in the experiment with SF-295 CNS, 77%; in the experiment on SF-539 CNS, 34%. In addition, the growth in the experiment on UACC-257 melanoma was 16.7%; in the experiment on M14 melanoma it was 93.1%.
Consider `Cc1ccccc1NC(=O)c1sc2nc3c(cc2c1N)CCCC3`, for which the growth with NCI-H23 lung is 47.2%; in the experiment on NCI-H226 lung, 63.4%; with NCI-H322M lung, 51.1%; with HOP-62 NSCLC, 27.4%; in the experiment on NCI-H460 lung, 11%; with HOP-92 NSCLC, 17.3%. Moreover, the growth in the experiment with NCI-H522 lung was 11.1%; in the experiment with A549/ATCC NSCLC, 34.3%; in the experiment on 786-0 renal, 33.7%; in the experiment with COLO 205 colon, 15.5%; in the experiment on DU-145 prostate, 25.2%; in the experiment with K-562 leukemia, 17.6%. Besides, the growth with MALME-3M melanoma is 53.9%; in the experiment on MDA-MB-231 breast, 52.5%; in the experiment with RXF 393 renal, 14.2%; in the experiment on SF-268 CNS, 49.6%; in the experiment on SF-295 CNS, 16.4%; in the experiment with SF-539 CNS it was 8.72% (active). For the same compound, the growth in the experiment with UACC-257 melanoma is 40.7%; in the experiment on M14 melanoma it was 27%.
Regarding `Nc1c(C(=O)c2ccc(Cl)cc2)sc(Nc2ccccc2)c1-c1nc2ccccc2s1`, the growth is 17% in the experiment on NCI-H23 lung; 49.9% in the experiment with NCI-H226 lung; 30.5% in the experiment on NCI-H322M lung; -7.72% (active) in the experiment on HOP-62 NSCLC; -0.299% (active) with NCI-H460 lung; -18.7% (active) in the experiment with HOP-92 NSCLC. In addition, the growth in the experiment with NCI-H522 lung was 7.38% (active); in the experiment with A549/ATCC NSCLC, 17.8%; in the experiment on 786-0 renal, 8.1% (active); in the experiment on COLO 205 colon, 51.4%; in the experiment with DU-145 prostate, 25.5%; in the experiment with K-562 leukemia, 55.2%. The growth in the experiment with MALME-3M melanoma is 20.7%; in the experiment with MDA-MB-231 breast, 18.8%; in the experiment on RXF 393 renal it was 72.8%; in the experiment with SF-268 CNS, 45.5%; in the experiment with SF-295 CNS, -24.4% (active); with SF-539 CNS, 43.2%. Moreover, the results for the growth in the experiment on UACC-257 melanoma and in the experiment on M14 melanoma were 58.8% and 30.6%, respectively.
For the compound `COc1cc(/C=C2\CN(S(=O)(=O)c3ccc(C)cc3)C/C(=C\c3cc(CN4CCCC4)c(O)c(OC)c3)C2=O)cc(CN2CCCC2)c1O`, the growth was -53.5% (active) with NCI-H23 lung; 31.9% in the experiment on NCI-H226 lung; 10.8% in the experiment with NCI-H322M lung; 4.13% (active) in the experiment with HOP-62 NSCLC; -67.4% (active) in the experiment with NCI-H460 lung; -16.7% (active) in the experiment with HOP-92 NSCLC. The growth in the experiment with NCI-H522 lung was -36.2% (active); with A549/ATCC NSCLC it was 21.2%; in the experiment on 786-0 renal, -74.7% (active); in the experiment on COLO 205 colon, -49.4% (active); in the experiment with DU-145 prostate, -12.5% (active); with K-562 leukemia it was 1.26% (active). In addition, the growth was -81.5% (active) in the experiment with MALME-3M melanoma; -20.3% (active) in the experiment with MDA-MB-231 breast; -87.8% (active) in the experiment on RXF 393 renal; 1.82% (active) in the experiment on SF-268 CNS; -40.3% (active) in the experiment with SF-295 CNS; -55.6% (active) in the experiment on SF-539 CNS. Further, the growth with UACC-257 melanoma is 57.7%; in the experiment on M14 melanoma it was -66.4% (active).
